Test results: ChEMBL document CHEMBL1961873, “Compounds: GSK PKIS; Assays: Nanosyn kinase panel” (2012)

Assays:
[1] = biological target: T1, Inhibitor of nuclear factor kappa-B kinase subunit epsilon (Homo sapiens) (UniProt Q14164); details: at 1 µM;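 further: reported values are averaged percent inhibition figures against human IKKε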
T1 sequence (whole entry): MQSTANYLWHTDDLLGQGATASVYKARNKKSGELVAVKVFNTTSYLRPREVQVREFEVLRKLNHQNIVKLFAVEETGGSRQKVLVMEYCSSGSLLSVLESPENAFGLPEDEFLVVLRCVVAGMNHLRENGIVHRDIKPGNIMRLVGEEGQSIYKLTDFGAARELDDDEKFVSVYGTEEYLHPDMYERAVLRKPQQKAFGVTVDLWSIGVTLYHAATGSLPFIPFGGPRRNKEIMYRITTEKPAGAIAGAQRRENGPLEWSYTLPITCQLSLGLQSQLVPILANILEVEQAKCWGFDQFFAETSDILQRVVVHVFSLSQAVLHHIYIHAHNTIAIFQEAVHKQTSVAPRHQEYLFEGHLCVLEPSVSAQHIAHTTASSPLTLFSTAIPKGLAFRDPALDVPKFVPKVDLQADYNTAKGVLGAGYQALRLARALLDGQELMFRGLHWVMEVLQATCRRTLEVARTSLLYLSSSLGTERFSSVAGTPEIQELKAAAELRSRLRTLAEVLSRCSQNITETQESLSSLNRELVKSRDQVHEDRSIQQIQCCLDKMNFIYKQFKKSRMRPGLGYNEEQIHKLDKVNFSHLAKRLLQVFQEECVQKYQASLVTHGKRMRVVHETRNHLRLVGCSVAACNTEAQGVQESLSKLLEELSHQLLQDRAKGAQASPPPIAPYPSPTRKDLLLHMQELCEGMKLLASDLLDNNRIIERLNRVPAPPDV

[2] = biological target: T2, Serine/threonine-protein kinase Nek1 (Homo sapiens) (UniProt Q96PY6); details: at 0.1 µM
T2 sequence (whole entry): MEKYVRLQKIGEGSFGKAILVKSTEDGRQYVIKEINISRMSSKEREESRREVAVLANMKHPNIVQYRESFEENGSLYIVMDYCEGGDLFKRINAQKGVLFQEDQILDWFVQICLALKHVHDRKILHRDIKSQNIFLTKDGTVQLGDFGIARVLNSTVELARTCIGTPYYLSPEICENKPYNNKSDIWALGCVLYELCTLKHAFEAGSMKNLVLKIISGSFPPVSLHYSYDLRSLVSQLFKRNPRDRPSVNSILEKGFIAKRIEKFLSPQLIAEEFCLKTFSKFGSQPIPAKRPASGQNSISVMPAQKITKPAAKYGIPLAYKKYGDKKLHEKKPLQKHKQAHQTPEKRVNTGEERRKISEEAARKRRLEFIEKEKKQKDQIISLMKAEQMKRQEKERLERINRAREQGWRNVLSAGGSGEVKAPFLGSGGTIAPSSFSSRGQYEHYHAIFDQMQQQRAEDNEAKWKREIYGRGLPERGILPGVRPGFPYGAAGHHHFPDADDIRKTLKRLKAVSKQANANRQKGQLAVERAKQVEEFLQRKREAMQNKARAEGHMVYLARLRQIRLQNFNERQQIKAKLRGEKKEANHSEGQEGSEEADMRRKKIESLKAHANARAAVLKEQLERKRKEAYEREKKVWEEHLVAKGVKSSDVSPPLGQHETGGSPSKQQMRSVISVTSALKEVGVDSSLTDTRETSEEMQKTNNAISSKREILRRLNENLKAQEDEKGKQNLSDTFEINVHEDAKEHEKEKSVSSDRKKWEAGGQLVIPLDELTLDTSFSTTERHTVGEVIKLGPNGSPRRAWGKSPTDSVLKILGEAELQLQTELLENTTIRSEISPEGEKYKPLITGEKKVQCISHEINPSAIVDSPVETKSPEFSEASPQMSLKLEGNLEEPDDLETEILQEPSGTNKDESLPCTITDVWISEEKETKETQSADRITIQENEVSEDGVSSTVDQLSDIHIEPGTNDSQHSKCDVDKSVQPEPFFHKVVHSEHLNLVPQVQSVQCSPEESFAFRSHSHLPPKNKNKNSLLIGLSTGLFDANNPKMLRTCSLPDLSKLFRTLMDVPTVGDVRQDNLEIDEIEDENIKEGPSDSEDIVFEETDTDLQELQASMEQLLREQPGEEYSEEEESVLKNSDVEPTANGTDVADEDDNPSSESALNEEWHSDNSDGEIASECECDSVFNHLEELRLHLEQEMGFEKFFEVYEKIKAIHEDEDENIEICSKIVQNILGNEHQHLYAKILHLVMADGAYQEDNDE

[3] = biological target: T2, Serine/threonine-protein kinase Nek1 (Homo sapiens); details: at 1 µM
[4] = biological target: T3, Serine/threonine-protein kinase Nek2 (Homo sapiens) (UniProt P51955); details: at 0.1 µM
T3 sequence (whole entry): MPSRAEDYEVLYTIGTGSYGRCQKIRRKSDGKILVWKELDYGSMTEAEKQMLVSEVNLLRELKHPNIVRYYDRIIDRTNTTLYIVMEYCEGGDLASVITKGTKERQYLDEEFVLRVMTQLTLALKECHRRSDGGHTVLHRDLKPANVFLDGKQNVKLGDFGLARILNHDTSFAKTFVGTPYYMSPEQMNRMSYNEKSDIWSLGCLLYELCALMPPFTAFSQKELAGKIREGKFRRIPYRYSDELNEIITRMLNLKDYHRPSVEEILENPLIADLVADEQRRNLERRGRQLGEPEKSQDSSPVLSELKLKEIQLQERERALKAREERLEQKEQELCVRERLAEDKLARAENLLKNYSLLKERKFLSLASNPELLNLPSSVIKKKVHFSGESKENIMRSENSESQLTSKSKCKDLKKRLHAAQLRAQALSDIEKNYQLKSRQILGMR

[5] = biological target: T3, Serine/threonine-protein kinase Nek2 (Homo sapiens); details: at 1 µM
[6] = biological target: Serine/threonine-protein kinase Nek6 (Homo sapiens) (UniProt Q9HC98); details: at 0.1 µM
Sequence of Serine/threonine-protein kinase Nek6 (Homo sapiens) (Q9HC98 whole entry): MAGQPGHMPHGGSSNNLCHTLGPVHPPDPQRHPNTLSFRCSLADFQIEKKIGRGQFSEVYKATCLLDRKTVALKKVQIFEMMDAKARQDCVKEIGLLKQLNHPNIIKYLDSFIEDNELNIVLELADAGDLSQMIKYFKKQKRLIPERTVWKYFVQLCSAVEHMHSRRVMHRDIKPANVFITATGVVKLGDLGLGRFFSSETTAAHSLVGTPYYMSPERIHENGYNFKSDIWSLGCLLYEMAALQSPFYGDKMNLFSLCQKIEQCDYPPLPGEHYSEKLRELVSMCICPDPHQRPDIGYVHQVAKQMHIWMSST

[7] = biological target: Serine/threonine-protein kinase Nek6 (Homo sapiens) (UniProt Q9HC98); details: at 1 µM
[8] = biological target: Serine/threonine-protein kinase Nek7 (Homo sapiens) (UniProt Q8TDX7); details: at 0.1 µM
Sequence of Serine/threonine-protein kinase Nek7 (Homo sapiens) (Q8TDX7 whole entry, looked up): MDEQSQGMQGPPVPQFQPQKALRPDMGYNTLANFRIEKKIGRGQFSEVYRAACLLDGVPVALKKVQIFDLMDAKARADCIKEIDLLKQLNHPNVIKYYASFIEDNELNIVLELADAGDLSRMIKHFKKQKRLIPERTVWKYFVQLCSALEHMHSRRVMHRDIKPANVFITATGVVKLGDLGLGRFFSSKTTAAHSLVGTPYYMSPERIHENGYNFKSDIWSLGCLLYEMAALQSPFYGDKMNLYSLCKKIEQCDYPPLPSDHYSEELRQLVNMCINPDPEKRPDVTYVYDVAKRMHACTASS

[9] = biological target: Serine/threonine-protein kinase Nek7 (Homo sapiens) (UniProt Q8TDX7); details: at 1 µM
[10] = biological target: T4, Serine/threonine-protein kinase Nek9 (Homo sapiens) (UniProt Q8TD19); details: at 0.1 µM;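 further: reported value is the mean percent inhibition of NEK9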
T4 sequence (whole entry): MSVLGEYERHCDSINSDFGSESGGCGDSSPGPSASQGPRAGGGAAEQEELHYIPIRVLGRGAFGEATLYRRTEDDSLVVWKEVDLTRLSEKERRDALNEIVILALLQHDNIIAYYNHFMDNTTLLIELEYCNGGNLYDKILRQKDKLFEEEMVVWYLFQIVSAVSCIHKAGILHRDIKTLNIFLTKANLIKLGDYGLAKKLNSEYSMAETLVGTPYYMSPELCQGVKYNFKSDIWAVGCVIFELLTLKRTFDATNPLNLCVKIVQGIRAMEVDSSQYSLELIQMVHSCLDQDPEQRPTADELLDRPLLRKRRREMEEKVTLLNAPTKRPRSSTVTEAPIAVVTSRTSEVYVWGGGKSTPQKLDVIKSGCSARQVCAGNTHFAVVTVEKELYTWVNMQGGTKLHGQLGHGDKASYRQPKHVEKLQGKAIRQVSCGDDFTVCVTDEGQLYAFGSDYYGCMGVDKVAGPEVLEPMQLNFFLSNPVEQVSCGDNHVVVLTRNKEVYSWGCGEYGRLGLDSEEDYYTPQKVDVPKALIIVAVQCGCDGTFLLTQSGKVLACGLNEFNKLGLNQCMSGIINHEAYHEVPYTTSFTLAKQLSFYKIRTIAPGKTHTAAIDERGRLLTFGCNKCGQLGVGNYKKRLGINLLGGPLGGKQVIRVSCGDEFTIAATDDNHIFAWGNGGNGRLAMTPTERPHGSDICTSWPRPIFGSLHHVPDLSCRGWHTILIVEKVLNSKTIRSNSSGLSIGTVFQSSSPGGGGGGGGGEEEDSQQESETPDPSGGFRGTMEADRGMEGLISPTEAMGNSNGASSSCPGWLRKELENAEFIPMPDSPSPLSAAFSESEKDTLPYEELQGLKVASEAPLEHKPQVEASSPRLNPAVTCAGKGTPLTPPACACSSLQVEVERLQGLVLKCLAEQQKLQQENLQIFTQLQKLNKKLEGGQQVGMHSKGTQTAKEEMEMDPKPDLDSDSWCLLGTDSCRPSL

COc1cccc(/C=N/Nc2ncnc3c2cnn3-c2cccc(OC)c2)c1
inhibition [1]: 6.73%
inhibition [2]: 1.81%
inhibition [3]: 3.93%
inhibition [4]: 5.68%
inhibition [5]: 3.79%
inhibition [6]: 1.07%
inhibition [7]: 2.21%
inhibition [8]: 3.9%
inhibition [9]: 8.57%
inhibition [10]: 7.75%
